# Source: PubChem
# The list is not random: actives were taken first. Their share in the collection is about 3.6%.
# Rango dissoc inh = inhibitors of RanGTP-induced Rango-importin beta complex dissociation; AID 540253; Potency, µM (doses to about 46.1 µM); Biochemical FRET Rango-importin beta, RanGTP-induced dissociation; 340,000 compounds, 0.071% hits; calls by dose curve; further: nearly all actives have a fitted effect of over 45% in size
#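 Rango FRET biosensor (snurportin-1 IBB flanked by N-terminal EYFP and C-terminal CFP10) at 0.1 uM, with 0.25 uM importin beta in PBS, 1mM DTT, 0.02% Tween-20, 0.1% BSA. 0.6 uM Ran, 2mM GTP and 0.2 uM RCC1 were then added for 45 min at room temperature. Inhibition read as loss of FRET rise.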
# PI5P4K alpha inh = PI5P4K alpha (human) kinase inhibition; 330,000 compounds, 1.2% hits; max response, %; PI5P4Kalpha enzyme, ADP-Glo luminescence, 60 min; active compounds read low; AID 652105; active means max response of -50% or lower; inconclusive means between -30% and -50%; inactive means -30% or higher; further: value at the top dose of about 77 µM
#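 ADP-Glo luminescence end-point after a 60 min room-temperature kinase reaction. PI5P4Kalpha and substrate in HEPES pH 7.4 buffer with EGTA, 0.1% CHAPS and 5% DMSO; ATP at 5 microM final.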
# Rango complex inh = Rango-importin beta binding inhibition. 340,000 compounds, 0.031% hits. Rango CFP/YFP FRET sensor + importin beta, 45 min. Q14974. Potency, µM (top dose mostly 92.2 µM); calls by dose curve; further: nearly all actives have a fitted effect of over 15% in size
#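 FRET biosensor Rango (snurportin 1 IBB between N-terminal EYFP and C-terminal Cerulean), 50 nM in PBS/1 mM DTT/0.02% Tween-20/0.1% BSA, preincubated 5 min RT with compound; 0.125 microM importin beta added, 45 min RT, CFP/YFP FRET ratio read.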
# KAT2A inh = inhibitors of human GCN5L2 histone acetyltransferase; Q92830; GCN5L2 HAT assay, ThioGlo1 CoA-SH fluorescence; Potency, µM (top dose mostly 58.9 µM), most hits filed as inhibitors; 390,000 compounds, 0.21% hits; AID 504327
# Target sequence (Q92830 whole entry, looked up): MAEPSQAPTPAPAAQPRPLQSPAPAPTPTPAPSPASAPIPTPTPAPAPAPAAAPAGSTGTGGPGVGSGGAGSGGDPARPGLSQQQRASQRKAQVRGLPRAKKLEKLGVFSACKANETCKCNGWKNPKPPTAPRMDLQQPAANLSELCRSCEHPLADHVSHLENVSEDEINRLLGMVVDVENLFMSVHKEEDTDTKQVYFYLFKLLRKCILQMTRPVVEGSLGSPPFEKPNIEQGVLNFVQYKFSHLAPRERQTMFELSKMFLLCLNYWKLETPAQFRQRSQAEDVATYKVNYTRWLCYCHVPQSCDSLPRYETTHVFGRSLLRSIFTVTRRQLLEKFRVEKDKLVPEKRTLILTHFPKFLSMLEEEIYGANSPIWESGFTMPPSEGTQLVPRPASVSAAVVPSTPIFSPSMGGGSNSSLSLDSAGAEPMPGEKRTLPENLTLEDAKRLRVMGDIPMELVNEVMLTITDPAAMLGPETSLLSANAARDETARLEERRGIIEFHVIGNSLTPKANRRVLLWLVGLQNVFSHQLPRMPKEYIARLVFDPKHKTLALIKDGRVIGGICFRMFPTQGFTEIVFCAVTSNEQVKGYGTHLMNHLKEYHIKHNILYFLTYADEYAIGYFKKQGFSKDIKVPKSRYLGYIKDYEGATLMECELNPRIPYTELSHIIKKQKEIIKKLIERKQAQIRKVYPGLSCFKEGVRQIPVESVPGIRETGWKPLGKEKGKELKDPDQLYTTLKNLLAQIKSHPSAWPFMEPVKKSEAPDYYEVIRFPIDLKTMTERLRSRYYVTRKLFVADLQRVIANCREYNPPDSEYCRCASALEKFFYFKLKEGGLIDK
#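 ThioGlo1-coupled HAT assay: 20nM GCN5L2, 70uM acetyl-CoA, 75uM H3(1-25) peptide, pH 7.5. Fluorescence read at 340/540nm at start and after 20 min at room temperature.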
# PLK1 PBD block = blocks phosphopeptide binding to human PLK1 polo-box domain | AID 720504 | Plk1 PBD binding of FITC phosphopeptide, fluorescence polarization | Potency, µM, usual class: inhibitors | P53350 | 360,000 compounds, 2.8% hits; further: series mostly up to about 57 µM; nearly all actives have a fitted effect of over 65% in size
# VDR inhibitor = inhibitors of human vitamin D receptor; 400,000 compounds, 0.93% hits; VDR-SRC2-3 peptide fluorescence polarization, 2 h; Potency, µM, most hits filed as inhibitors; P11473
#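 Reagent solutions, kept cold and dark, are dispensed first; compounds are then pinned in at 23 nl, plates briefly spun, and incubated 2 h at ambient temperature. Inhibition of VDR–SRC2-3 peptide binding is read by fluorescence polarization.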
# A number is an active result; – = inactive; ? = inconclusive; · = not tested or not shown; [ ] = another dose, or the depositor's remark. Unless noted, the call rests on the fitted dose curve; in most records, active means well fitted curve in the direction sought with a large enough effect; inconclusive means small, poorly fitted or top-dose-only effect, or another doubt; inactive means no such curve, though single readings can be large; an effect the other way counts as inactive or inconclusive.
SMILES,Rango dissoc inh,PI5P4K alpha inh,Rango complex inh,KAT2A inh,PLK1 PBD block,VDR inhibitor
Cc1ccccc1CN(C)CC(=O)Nc1cccc(S(=O)(=O)N(C)c2ccccc2)c1,–,–,–,–,26.7µM,–
O=C(NC1CCCC1)C(c1ccccn1)N(C(=O)c1csnn1)C1CCCCC1 (stereo not drawn),–,–,–,–,26.7µM,?
COc1ccc(Nc2cc(O)c3ncccc3c2)cc1,·,·,·,–,·,·
COc1ccc(OC)c(NC(=S)NCC(c2cccnc2)N2CCOCC2)c1 (stereo not drawn),–,–,–,–,15µM,–
O=C(Nc1cnn(Cc2ccc(Cl)cc2)c1)c1ccc([N+](=O)[O-])cc1,–,–,–,–,–,–
CC(/C=C1\SC(=S)N(C(C(=O)O)c2ccccc2)C1=O)=C\c1ccccc1 (stereo not drawn),–,–,–,?,27µM,–
CC(C)(C)NC(=O)NC(=O)COC(=O)COc1ccc(Cl)cc1Cl,–,–,–,?,12µM,?
O=[N+]([O-])c1cccc(/C=N/NC2=NS(=O)(=O)c3ccccc32)c1,–,–,–,–,26.7µM,–
CCOC(=O)c1c(NC(N)=O)sc(C)c1C,–,–,–,–,–,–
CC(C)(C)c1cnnn1-c1ccc(C(=O)CCl)cc1,–,·,–,–,6.7µM,79µM
CCn1c(CSc2nc3ccccc3s2)nnc1SCC(=O)c1ccc(O)c(O)c1,–,·,–,–,–,–
CSc1ccc(C=NNc2ccc(S(=O)(=O)Nc3ccccc3C(=O)O)cc2[N+](=O)[O-])cc1,–,-52.9,–,?,?,–
Cc1ccc(C(=O)O/N=C(\N)c2ccccn2)c(C)c1,–,-56.6,–,–,–,–
CCOC(=O)c1sc2ccccc2c1S(=O)(=O)NCc1ccc(F)cc1,·,·,·,–,·,–
Cc1[nH]c(=O)[nH]c(=O)c1S(=O)(=O)N1CCC(C(=O)NC(C)c2ccccc2)CC1 (stereo not drawn),–,–,–,–,34µM,–
Cc1cc(C)cc(NS(=O)(=O)c2ccc3c(c2)NC(=O)C(C)S3)c1 (stereo not drawn),·,·,·,–,·,–
Cc1cc(N2C(=O)C(O)=C(C(=O)c3ccco3)C2c2cccc(Oc3ccccc3)c2)no1 (stereo not drawn),–,-68.5,–,–,?,–
CN1C(=O)NC2(O)C(=O)c3ccccc3C12O (stereo not drawn),–,-50.5,–,–,2.67µM,?
Cc1ccc(NC(=S)c2ccc3ccccc3n2)c(C)c1,–,–,–,–,13.4µM,79.4µM
COC(=O)[C@@]1(C)[C@H]2C(=O)N(Cc3ccccc3)C(=O)[C@H]2[C@H]2CN=C(SCC(=O)c3ccccc3)N21,–,–,–,–,?,20µM
CCOC(=O)C1CCCN(C(=O)Cc2ccc(C)cc2)C1 (stereo not drawn),–,–,–,–,27µM,–
CCOC(=O)/C(=C\c1cn(C)c2ccccc12)[N+](=O)[O-],–,–,–,–,1.68µM,50.1µM
O=c1oc2ccccc2c(N2CCCCC2)c1CN1CCCC1,–,·,–,–,–,–
COC(=O)c1c(-c2cccnc2)csc1NC(=O)c1cc(C)on1,–,·,–,–,6.7µM,79µM
COc1ccc(-n2c(Cc3cccn3C)nnc2SCC(=O)Nc2ccc(C)cc2C)cc1,–,–,–,–,27µM,?
SMILES,Rango dissoc inh,PI5P4K alpha inh,Rango complex inh,KAT2A inh,PLK1 PBD block,VDR inhibitor
Cc1cccc(C)c1NC(=O)C1CCCN1S(=O)(=O)c1ccc(-c2ccc(=O)[nH]n2)s1 (stereo not drawn),–,?,–,–,12µM,?
CCN(C(=O)c1nn(-c2ccc(OC)c(Cl)c2)c(=O)c2c1c1ccccc1n2C)c1cccc(C(F)(F)F)c1,·,·,·,–,·,–
C/C(=N\NC(=O)c1cc2ccccc2cc1O)c1ccc(C)o1,–,-61,?,–,–,–
CS(=O)c1ccccc1O (stereo not drawn),–,–,–,–,–,–
Cc1ccc(NC(=O)C(c2ccc(Cl)cc2)N2CCOCC2)cc1 (stereo not drawn),–,–,?,–,–,–
CCc1nnc(NC(=O)CSCc2cc(=O)n3nc(C)sc3n2)s1,–,?,–,–,3.4µM,?
Cn1cc(S(=O)(=O)N2CCc3ccccc32)cc1C(=O)Nc1ccc(C(F)(F)F)cc1,·,·,·,–,·,–
Cc1cc(C)cc(NC(=O)c2cc(C)nc3c2c(C)nn3-c2ccccc2)c1,·,·,·,–,·,–
CCN(CC)CCCNc1ccc2ncn3c4ccc(O)cc4c(=O)c1c23,?,–,?,·,11µM,?
COc1ccccc1N(Cc1cc(=O)[nH]c2ccccc12)C(=O)c1cccc([N+](=O)[O-])c1,–,–,–,–,29.9µM,?
CCCn1c(=N)c(C#N)cc2c(=O)n3cccc(C)c3nc21,·,·,·,–,·,·
COc1ccc(S(=O)(=O)Nc2ccc3c(c2)CCCN3S(=O)(=O)c2ccc(C)cc2)cc1F,·,·,·,–,·,–
COc1ccc(CN2C(=O)c3cccnc3C2=O)cc1S(=O)(=O)N(C)c1cccc(C)c1,–,–,–,–,24µM,–
C/C(=N\OCc1nc2ccccc2c(=O)n1/N=C/c1cc(C)cc([N+](=O)[O-])c1O)c1ccccc1,–,–,–,–,–,–
C=C[C@@]1(C)CC(=O)[C@]2(O)[C@@]3(C)[C@H](O)CCC(C)(C)[C@@H]3[C@H](O)[C@H](OC(C)=O)[C@@]2(C)O1,·,·,·,–,·,–
COc1ccc(NS(=O)(=O)c2cccc(C(=O)NN=Cc3cc(Br)c(O)c(Br)c3)c2)cc1,–,-50,?,–,?,–
O=C(Nc1cccc(-c2nc3ncccc3o2)c1)c1ccc(-c2cccc(Cl)c2Cl)o1,·,·,·,–,·,?
CCOc1ccc(OCC)c(NC(=O)c2nnn(CC(=O)Nc3ccc(C)cc3C)c2N)c1,·,·,·,–,·,?
COc1ccc(C2C(C(=O)Nc3cc(C)on3)c3ccccc3C(=O)N2C)cc1OC (stereo not drawn),–,·,–,–,–,–
O=C(Nc1nnc(-c2ccc3c(c2)CCCC3)o1)c1ccc(Cl)cc1Cl,–,–,–,–,21µM,–
Cc1ccc2c(=O)cc(C(=O)N(Cc3ccc(N(C)C)cc3)C3CCS(=O)(=O)C3)oc2c1 (stereo not drawn),·,·,·,–,·,–
Cn1c(-c2ccccc2)c(/C=N/NC(=O)c2ccc(O)cc2)c2ccccc21,–,-95,–,–,–,–
Cc1cccc(C2=NN(c3ccccc3)[C@@H](C(=O)N3CCOC3=O)[C@@H]2c2ccc(Cl)cc2)c1,?,–,?,?,–,–
C=CCSc1nnc(-c2nnc(SCC=C)n2-c2ccccc2)n1-c1ccccc1,–,–,–,31.6µM,–,–
CC(=O)c1cc(-c2ccc(F)cc2)n(CCC(=O)NC2CCCCC2)c1C,·,·,·,–,·,–
COc1cccc(N2CCN(C(=O)C3Cc4ccccc4N3C(C)=O)CC2)c1 (stereo not drawn),·,·,·,–,·,–
CSc1ccc(C2CC(=O)Nc3c2c(=O)n(C)c(=O)n3C)cc1 (stereo not drawn),–,–,–,–,27µM,?
Cc1ccsc1CCNC(=O)C1CCC(=O)N(CCc2cccc(F)c2)C1 (stereo not drawn),–,–,–,–,–,–
